# Measured values as given in PubChem BioAssay (NCATS).
# Results filed as inconclusive are left out. Active and inactive are the calls of the source. Calls come from the whole dose curve; as a rule, active = well fitted inhibition curve with a large enough effect; inconclusive = small, poorly fitted or top-dose-only effect; inactive = no such curve, though single readings can be large or run the other way.
# Target: Rap guanine nucleotide exchange factor 3 (Homo sapiens) (UniProt O95398)
# Experiment: Counterscreen qHTS for antagonist of cAMP-regulated guanine nucleotide exchange factor 3 (EPAC1) (AID 1645888); note: % of control where 0% means no effect
# Conditions: Rap1B-BODIPY-GDP nucleotide exchange, fluorescence; series mostly up to 154 µM; activity change, negative = inhibition: at the top concentration
# From the text: Assay Provider (PI): Xiaodong Cheng Ph.D. The University of Texas Medical Branch, […], TX MLPCN Grant: NS066510 In multi-cellular eukaryotic organisms, the effects of cAMP are transduced by two ubiquitously-expressed intracellular cAMP receptors, the classic protein kinase A/cAMP-dependent protein kinase (PKA/cAPK) and the more recently discovered exchange protein directly activated by cAMP/cAMP-regulated guanine nucleotide exchange factor (EPAC/cAMP-GEF). Both PKA and EPAC are ubiquitously expressed in all tissues, and an increase in intracellular cAMP levels will lead to the activation of both PKA and EPAC. Therefore, careful dissections of the individual role and relative contribution of EPAC and PKA within the overall cAMP signaling in various model systems are critical for further elucidating the mechanism of cAMP signaling. To date no EPAC-specific antagonists and agonist, as well as isoform-specific agonists have been reported, and developing EPAC-specific pharmacological probes to determine the physiological functions that EPAC play in the overall cAMP-mediated signaling remains a major challenge within the research field. Furthermore, identified regulators of EPAC may lead to new mechanism-based therapeutic strategies specifically targeting the EPAC / cAMP-signaling components as EPAC has been implicated to play important roles in major human pathological conditions such as diabetes, heart disease, and cancer. This qHTS will be used to screen the Molecular Libraries Small Molecule Repository (MLSMR) as a concentration-titration series using the NCGC unique quantitative screening (qHTS) platform to find activators for EPAC1. In addition, this assay will also be used as a counterscreen for the EPAC2 qHTS. This fluorescent based assay is developed and validated for EPAC1 that measures exchange using EPAC effector Rap1 complex with BODIPY-GDP, a GDP analog with a tethered fluorophores. Activators are identified by monitoring the change in fluorescence signal as the exchanged free BODIPY-GDP has a reduced fluorescence compared to Rap1-bound BODIPY-GDP. Increase in signal (activation) is the desired outcome for the EPAC1 agonist while no activity in this assay is desired for the EPAC2 agonist counterscreen. Reference: [1] de Rooij, J., Zwartkruis, F. J., Verheijen, M. H., Cool, R. H., Nijman, S. M., Wittinghofer, A., and Bos, J.L. (1998) Nature 396, 474-477. Kawasaki, H., Springett, G. M., Mochizuki, N., Toki, S., Nakaya, M., Matsuda, M., Housman, D. E., and Graybiel, A. M. (1998) Science 282, 2275-2279.
# EPAC1 Counterscreen PROTOCOL TABLE SEQUENCE No. (e.g., 1, 2, 3, etc.); […] (e.g., Cells, Incubation, Reagent, etc.); VALUE and DESCRIPTION. 1. Reagent. 3 uL. [1x] 250 nM Rap1B-BODIPY-GDP, and 50 uM GDP. 2a. Compound. 23 nL. Control 6,572 uM cAMP (working concentration). 2b, 2c. Compound. 23 nL. Control activator and inhibitor; 234 - 30,000 uM cAMP and 16.4 - 10,000 uM. 2d. Compound. 46 nL. MLSMR follow-up library; 0.64 - 10,000 uM. 3. Time. 15 sec, 1000rpm. Centrifuge. 4. Time. 5 min. Incubation at room temperature. 5. Detector. Fluorescence. (Read 1), Ex/Em = 480 nm / 540 nm. 6. Time. 30 min. Incubation at room temperature. 7. Detector. Fluorescence. (Read 2), Ex/Em = 480 nm/ 540 nm. 8. Reagent. 1uL. Dispense either [4x] 10 uM cAMP or buffer. 9. Time. 15 sec, 1000 rpm. Centrifuge. 10. Time. 5 min. Incubation at room temperature. 11. Detector. Fluorescence. (Read 3), Ex/Em = 480 nm / 540 nm. 12. Time. 30 min. Incubation at room temperature. 13. Detector. Fluorescence. (Read 4), Ex/Em = 480 nm / 540 nm. NOTES (numbers refer to Sequence numbers above; values are from representative experiments) 1. Medium-binding black solid-bottom Greiner plates (789176-F). Dispense 3 uL of [1x] 250 nM Rap1B-BODIPY-GDP, and 50 uM GDP into columns 1 to 48. 2a. Control compound cAMP (6,572 uM, column 3, rows 1 to 32) single pin-transferred for a [final] of 50 uM. 2b. […]
# Chain of Rap guanine nucleotide exchange factor 3 (Homo sapiens) (O95398 whole entry, looked up): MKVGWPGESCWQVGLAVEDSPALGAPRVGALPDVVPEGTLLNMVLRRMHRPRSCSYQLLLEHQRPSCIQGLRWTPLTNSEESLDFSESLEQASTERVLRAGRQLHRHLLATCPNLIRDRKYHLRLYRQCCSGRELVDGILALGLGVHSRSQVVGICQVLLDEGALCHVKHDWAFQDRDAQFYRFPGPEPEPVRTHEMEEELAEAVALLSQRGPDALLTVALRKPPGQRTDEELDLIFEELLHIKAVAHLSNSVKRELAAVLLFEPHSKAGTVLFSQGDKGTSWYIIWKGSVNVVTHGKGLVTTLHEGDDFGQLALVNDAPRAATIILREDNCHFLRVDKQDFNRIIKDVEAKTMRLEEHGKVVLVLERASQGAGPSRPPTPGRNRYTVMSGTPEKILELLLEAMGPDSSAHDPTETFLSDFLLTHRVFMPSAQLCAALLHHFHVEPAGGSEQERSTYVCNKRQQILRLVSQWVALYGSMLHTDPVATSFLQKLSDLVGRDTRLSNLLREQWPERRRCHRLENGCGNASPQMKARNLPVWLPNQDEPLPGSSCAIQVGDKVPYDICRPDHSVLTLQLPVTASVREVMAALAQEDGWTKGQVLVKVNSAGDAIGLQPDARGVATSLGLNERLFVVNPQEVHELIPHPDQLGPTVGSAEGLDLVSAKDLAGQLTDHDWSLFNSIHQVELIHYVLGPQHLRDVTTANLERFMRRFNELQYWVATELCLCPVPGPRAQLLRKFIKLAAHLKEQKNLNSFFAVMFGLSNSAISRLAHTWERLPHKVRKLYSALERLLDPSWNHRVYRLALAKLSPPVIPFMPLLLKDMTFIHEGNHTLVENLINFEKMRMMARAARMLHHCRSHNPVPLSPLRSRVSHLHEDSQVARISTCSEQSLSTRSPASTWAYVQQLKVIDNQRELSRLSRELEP
row,SMILES,"activity change, negative = inhibition"
1,COc1ccc(-n2c(SCC(=O)Nc3nccs3)nc3c(c2=O)SC(C)C3)cc1 (stereo not given),7.82% (inactive)
2,CCOC(=O)c1[nH]c(C)c(C(=O)NC(C)(C)C)c1C,-3.98% (inactive)
3,COc1cc2cc(CNc3ccc(C)cc3)c(=O)n(CC(=O)Nc3ccc(F)cc3F)c2cc1OC,38% (inactive)
4,C=CCc1cc(/C=C/c2nc(O)c([N+](=O)[O-])c(=O)[nH]2)cc(OC)c1O,-8.01% (inactive)
5,Cc1ccc2nc(NC(=O)CSc3ncnc4c3oc3ccccc34)sc2c1,4.33% (inactive)
6,COc1cnc(-c2ccccn2)nc1Oc1c(C)cccc1C,6.63% (inactive)
7,Nc1nnc(-c2cccc(F)c2)s1,0.618% (inactive)
8,COc1cc(/C=C2\SC(=S)N(NS(=O)(=O)c3ccc(C)cc3)C2=O)cc(OC)c1OC,-14.6% (inactive)
9,CC(=O)NC(CCS(C)(=O)=O)C(=O)Nc1cccc(C)c1C (stereo not given),-22.1% (inactive)
10,Cn1c(N)c(C(=O)COC(=O)COc2ccccc2C#N)c(=O)n(C)c1=O,3.67% [at 30.8 µM] (inactive)
11,O=C(CC[C@H]1O[C@@H](n2ccc(=O)[nH]c2=O)[C@H](O)[C@@H]1O)NCc1cccc2ccccc12,8.83% (inactive)
12,COc1ccc(C(C(=O)c2ccccc2)c2ccccc2)cc1 (stereo not given),-11.6% (inactive)
13,COc1cc(/C=N/NC(=O)c2ccccn2)ccc1OC(=O)c1ccc(Br)cc1,20.6% (inactive)
14,O=C(Nc1nc(-c2ccccc2)cs1)c1ccccc1NS(=O)(=O)c1ccc(F)cc1,-2.02% (inactive)
15,Cc1ccc(NC(=O)C2CCN(S(=O)(=O)c3ccc4c(c3)OCCCO4)CC2)nc1,13.4% [at 30.8 µM] (inactive)
16,CSc1nc(N2CCOCC2)c2c3c(sc2n1)CCCC3,13.1% (inactive)
17,CCn1c2ccccc2c2nnc(SCC(=O)N(C)C3CCS(=O)(=O)C3)nc21 (stereo not given),5.48% [at 30.8 µM] (inactive)
18,O=C(Nc1ccncc1)c1ccc2ncsc2c1,-9.15% (inactive)
19,Nc1c(C(=O)Nc2ccc3c(c2)OCCO3)nnn1Cc1cccc(Br)c1,-24.5% [at 30.8 µM] (inactive)
20,O=c1oc2ccccc2nc1/C=C(O)/C=C\c1ccccc1,-9.13% [at 30.8 µM] (inactive)

row,SMILES,"activity change, negative = inhibition"
1,COc1ccccc1Nc1nc(N)nc(CN2CCC(C)CC2)n1,14.1% (inactive)
2,Cc1cccc(CN2[C@@H](CC(C)C)COCCS2(=O)=O)c1,-25.4% (inactive)
3,O=C(NC1CCC(O)CC1)c1cccc2cccnc12 (stereo not given),4.25% (inactive)
4,O=c1ccc(-c2ccccc2)nn1Cc1c(F)cccc1Cl,19.3% (inactive)
5,COc1ccc(S(=O)(=O)Nc2cccc(F)c2)cc1C,-14.5% [at 30.8 µM] (inactive)
6,O=C1CSC2(C(=O)N(Cc3cccc(C(F)(F)F)c3)c3ccccc32)N1c1ccc(F)c(F)c1 (stereo not given),-28.2% (inactive)
7,NNc1nc2c(Cl)c(Cl)ccc2s1,3.53% [at 30.8 µM] (inactive)
8,CCOc1ccc(/C(C)=N/NC(=O)C(OC)c2ccccc2)cc1 (stereo not given),12.1% (inactive)
9,CCc1ccc2c(c1)C(NC(C)=O)C(=O)N2CCN1CCOCC1 (stereo not given),23.1% (inactive)
10,COc1cccc(CC(=O)Nc2ccc(S(=O)(=O)Nc3nccs3)cc2)c1,-17.8% [at 30.8 µM] (inactive)
11,O=C(c1ccc2c(c1)N(Cc1ccccc1)CCS2)N1CCCCC1,5.33% (inactive)
12,COc1ccc(C(=O)NCc2ccc3c(c2)CCN3C(=O)c2ccc(C)cc2)cc1,25.6% (inactive)
13,Cc1ccc(-n2nc(C(=O)N(C)c3ccc(C)c(C)c3)c3c4ccccc4n(C)c3c2=O)cc1,13.2% (inactive)
14,COc1ccc(C(=O)N(Cc2ccccc2)c2cccc(C)c2)c(OC)c1OC,-8.31% (inactive)
15,COCCN(CCOC)Cc1cc(=O)oc2cc(C)c(C)cc12,-13% [at 30.8 µM] (inactive)
16,COc1ccc2c(c1)cc(C(=O)N/N=C/c1c(O)c(C(=O)O)cc3ccccc13)n2C,15.8% (inactive)
17,CC1=Nc2ccccc2/C1=C/c1sc(=S)n(-c2cccc(C(=O)O)c2)c1O,11.8% [at 30.8 µM] (inactive)
18,CNC(=O)NC(=O)C(NC1CCCc2ccccc21)c1ccccc1 (stereo not given),-7.62% (inactive)
19,Cc1cccn2c(=O)cc(CSc3nnc(NC(=O)COc4ccccc4)s3)nc12,19% (inactive)
20,COc1ccc2c(c1)CC/C(=C\Nc1ccc3c(c1)OCO3)C2=O,1.41% (inactive)
